High-throughput results: PubChem BioAssay, several laboratories
Sampled rows, rich in hits. Any-hit rate of the full collection: about 1.3%.
CCHF vOTU inh = CCHFV vOTU protease inhibition. Pep-AMC fluorescence. inhibition, % at 11.5 µM. 0.55% of 370,000 active. AID 651958; in the data active = inhibition above about 30%
ugtP null kill = compounds lethal to S. aureus RN4220 ugtP deletion mutant; OD600 growth, 16 h; growth inhibition, % (test concentration not listed); 0.54% of 330,000 active; in the data active = growth inhibition above about 68%
Sa RN4220 lethal = kills Staphylococcus aureus RN4220. S. aureus RN4220 growth, OD600, 16 h. inhibition, % (no concentration beside the values). 0.33% of 330,000 active. AID 1259311; in the data active = inhibition above about 85%
MazF activator = increases E. coli MazEF RNase cleavage of RNA | P0AE70 | 0.32% of 350,000 active | FAM/BHQ RNA-DNA oligo cleavage fluorescence, 5 h | activation, % at 20 µM; in the data active = activation above about 50%
Target sequence (P0AE70 whole entry, looked up): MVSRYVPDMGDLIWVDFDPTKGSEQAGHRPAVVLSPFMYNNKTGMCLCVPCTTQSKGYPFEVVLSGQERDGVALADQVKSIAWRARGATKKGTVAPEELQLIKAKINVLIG
Mtb betalactam = beta-lactam sensitization of Mtb H37Rv. 0.27% of 330,000 active. inhibition, % at 25 µM. AID 434955. M. tuberculosis H37Rv growth with meropenem, percent inhibition; call rule not given here;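 note: growth measured after seven days incubation then overnight dye step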
3CLpro inhibitor = SARS-CoV 3CLpro protease inhibition. P0C6X7. recombinant SARS-CoV 3CLpro, quenched FRET peptide cleavage. inhibition, % at 6 µM. 0.14% of 290,000 active; in the data active = inhibition above about 12%
Numbers stand for hits; . = inactive; / = no result given; + = active, no number.

SMILES	CCHF vOTU inh	ugtP null kill	Sa RN4220 lethal	MazF activator	Mtb betalactam	3CLpro inhibitor
O=C(NC1CC1)C1=CC(c2ccccc2)CC(OCc2ccc(CO)cc2)O1 (configuration not stated)	/	.	.	/	/	/
O=C(O)c1ccc2c(c1)[C@@H]1C=CC[C@@H]1[C@H](c1ccccn1)N2	54	.	.	.	.	.
Cc1ccc(N(C(=O)c2ccccc2Cl)C2=NC(C)CS2)c(C)c1 (configuration not stated)	.	88	.	.	.	.
CC[C@@H](C)[C@@H]1CN([C@@H](CN2CCC[C@H]2CN2C(N)=NC[C@H]2CC(C)C)C(C)C)C(=N)N1CCCC1CCCC1	.	101	100	.	.	/
CCN(CC)c1ccc(NC2CC(=O)N(CCc3ccc(OC)cc3)C2=O)cc1 (configuration not stated)	.	.	.	60	.	.
O=[N+]([O-])c1ccc2c(c1)C(=NO)c1ccccc1-2	/	97	.	/	/	/
Oc1c(Cl)c(Cl)c(Cl)c(Cl)c1Cl	.	100	100	.	.	/
COc1cccc(OCc2cc(C(=O)NC3CCOCC3)no2)c1	.	.	.	.	.	.
CC(=O)Nc1ccc(S(=O)(=O)Nc2ccc(N3CCOCC3)cc2)cc1	.	.	.	.	.	.
COc1ccc(C(=O)Oc2c(C)occc2=O)cc1OC	.	.	.	.	.	.
CC1CN(C(C)CO)C(=O)c2cccc(NC(=O)c3ccncc3)c2OC1CN(C)C(=O)Nc1ccccc1 (configuration not stated)	/	.	.	/	/	/
CC[n+]1c(/C=C/C=C/c2ccc(N(C)C)cc2)sc2ccccc21	.	82	88	.	.	.
COc1ccc(C(=O)N/N=C(\C)c2ccc3c(c2)C2C=CCC2C(c2ccccc2)N3)cc1 (configuration not stated)	/	/	/	.	.	.
Cc1cccc(C(=O)NC(=S)NNC(=O)c2ccc(Cl)cc2)c1	.	.	85	.	.	.
Cc1ccccc1OCC(=O)NN=Cc1ccc([N+](=O)[O-])o1	/	.	.	/	/	/
O=C(NCC1CCCO1)c1nn2c(C(F)(F)F)cc(-c3cc(Br)cs3)nc2c1Br (configuration not stated)	.	.	.	71	.	.
CC(C)(C)c1ccc(C(=O)CC(=O)c2cc(Cl)ccc2O)cc1	.	98	100	.	.	.
Brc1ccc(C=Nn2cnnc2)s1	/	.	.	/	/	/
COc1cc(C=NNc2cccc(C)c2)cc(Br)c1O	/	96	.	/	/	/
O=C1C=C(c2ccc3ccccc3c2)CC(c2ccc(Cl)cc2)C1 (configuration not stated)	/	.	.	/	/	/
O=C(CC(Sc1ccc(Br)cc1)C(=O)O)c1ccc(F)cc1 (configuration not stated)	.	92	.	.	.	.
CCOC(=O)C1=C(c2ccccc2)NC(N)=NC1c1ccc(OCc2ccc(Cl)cc2)c(OC)c1 (configuration not stated)	.	.	99	.	.	.
N#CC(C(=O)Oc1ccccc1)=C1C=CC=CN1	/	.	.	/	/	/
CC(C)OP(=O)(OC(C)C)C(C=O)=NNc1ccc([N+](=O)[O-])cc1	/	.	.	/	/	/
CCNC(=O)N1CCN(c2ccc(N3CCN(C(=O)NCC)[C@H](C)C3)c(C)c2)[C@H](C)C1	.	/	/	/	/	/
SMILES	CCHF vOTU inh	ugtP null kill	Sa RN4220 lethal	MazF activator	Mtb betalactam	3CLpro inhibitor
CCc1nc2c(OCC(=O)C(C)(C)C)cccn2c1N(C=O)CC(=O)N(C)C	.	/	/	/	/	/
Cn1cccc1/C=N/NC(=O)c1sc2cc(Cl)ccc2c1Cl	.	/	/	/	.	.
CCOC(=O)c1cc(CC)sc1NC(=O)C1CC1	.	.	.	.	.	.
Cc1ccc(OCCn2cc(/C=C(\C#N)C(=O)NCC3CCCO3)c3ccccc32)cc1C (configuration not stated)	.	.	.	114	.	.
O=C(CSc1ccccc1Cl)c1ccco1	.	87	.	.	.	.
CCOC(=O)c1c(C)oc2c1c(CN1CCN(C(=O)OCC)CC1)c(O)c1ccccc12	.	.	.	.	/	.
